Measured values reported in the supplement of paper PMC3334620.
Over roughly 33,000 sequences, “E-score (-0.5 to 0.5)” has its median near -0.036; the highest 2% begin near 0.37. The sample holds the highest values, similar sequences and a random draw of the others, so the mix is not that of the screen.

Molecular target: T1, Yer064c (UniProt P40041)
T1 sequence: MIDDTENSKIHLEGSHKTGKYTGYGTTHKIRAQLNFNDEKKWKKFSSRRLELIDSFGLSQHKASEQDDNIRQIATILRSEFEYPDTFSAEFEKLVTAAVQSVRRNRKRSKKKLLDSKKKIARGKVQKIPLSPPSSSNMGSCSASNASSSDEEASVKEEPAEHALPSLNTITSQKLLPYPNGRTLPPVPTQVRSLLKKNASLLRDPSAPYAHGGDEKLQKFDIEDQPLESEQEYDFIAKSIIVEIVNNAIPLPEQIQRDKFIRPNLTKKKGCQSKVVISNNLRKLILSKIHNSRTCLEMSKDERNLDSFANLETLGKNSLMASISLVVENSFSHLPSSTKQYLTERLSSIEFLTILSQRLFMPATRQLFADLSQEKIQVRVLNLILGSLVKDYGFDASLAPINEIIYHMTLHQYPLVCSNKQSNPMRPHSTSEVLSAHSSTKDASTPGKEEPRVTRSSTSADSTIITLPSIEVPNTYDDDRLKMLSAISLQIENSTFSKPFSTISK
Assay: PBM E-score (8-mer binding enrichment) (E-score (-0.5 to 0.5)); higher = stronger / more preferred TF binding
Conditions: protein concentration: 200 nM; construct: GST-full length
Protocol: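 Universal 'all 10-mer' protein binding microarrays (Agilent AMADID 015681) probed with GST-tagged S. cerevisiae TFs (full-length or DBD) made by in vitro transcription/translation (PURExpress), about 100-200 nM. Bound TF was detected with fluorescent anti-GST. Each ungapped 8-mer (which stands for itself and its reverse complement) is scored by the PBM enrichment score (E-score), a modified Wilcoxon-Mann-Whitney statistic from -0.5 to +0.5, computed with the Universal PBM Analysis Suite. Scale: above 0.35 generally sequence-specific binding.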

Sequence	PBM E-score
GTTCTATA	-0.0345
GGACTAAC	0.367
CGGGAGAA	-0.141
AACTCCAT	0.0309
GTACCGCA	-0.0756
GATCACTA	0.135
ATCCTCGC	-0.043
CTGATTCA	0.45
CGACTCTA	0.343
ATTTTGTA	0.00667
TGTGCTAA	0.0249
CGTCGAGA	0.0495
ATCGCACG	-0.0772
TAGACTAA	0.3
ACGACTAA	0.438
ACGCGTGC	-0.0231
CGCACATC	0.00301
AGACTCAA	0.444
CCGAAAAA	0.0649
CAGACTAC	0.215
GACTAGGC	0.297
ACTTAGTC	0.435
CTATCCGC	0.00533
AATGGACC	0.0237
CCTTAGAC	0.063

Sequence	PBM E-score
AATCACAT	0.398
GACTCCAC	0.37
ACGACTGG	0.148
GAGTCGCA	0.438
ATTAATTG	0.238
GGGAGTCA	0.477
AGGAGTCG	0.375
TAACTCAA	0.263
CCTACGAA	-0.211
CCCATTAA	-0.0295
GGTCAATA	0.108
CGGAGTTA	-0.0037
GACTCTAA	0.381
CATACGAC	0.158
AATATGGA	-0.0374
CAAAAGCC	-0.227
GAACAGCA	-0.175
CACCCATC	0.102
TACGACGA	0.071
CATGGCCG	-0.31
CAGATTCA	0.157
CTTCTGTA	-0.0492
TTGGCCAA	-0.142
AGTGGGCC	-0.307
ACTCCACG	0.0785

Sequence	PBM E-score
CAAAGCCG	-0.176
AATGCGTA	0.00743
CGATCACC	-0.0685
TGAAGCCA	0.114
CCGACAAA	-0.0238
AAGACTCA	0.48
CGGCTGAA	0.0435
CACTCATC	0.258
AGGAGCGC	-0.205
ACTCAATG	0.302
AAGTAGTC	0.415
GAAGATCA	0.02
AAAGCTTA	-0.0514
AAGTCAAT	0.305
AATGACTA	0.487
GGGACTGA	0.119
CAGTAGTC	0.403
AGGTGAGC	-0.00638
ATGACTTA	0.475
AGGTGACT	0.484
GACGTCGA	-0.14
AATCGTGC	0.137
AATACCAG	-0.0862
ATTCATTA	0.21
AAGCGACC	-0.161

Sequence	PBM E-score
GATAGTCC	0.296
CGTGATAC	-0.131
CAGTCAGC	0.406
GCGGCGAA	-0.17
CATTAGTA	0.257
CTCATACA	0.184
GAGACTAA	0.413
CCTCATTC	-0.176
ATTAGTGG	0.11
CTCAGTGA	0.235
CGAGTCCC	0.24
CCGGTTAA	-0.0828
AGACTGCA	0.201
ACGTCTAA	0.0568
CGCTGAAC	-0.0322
CATAATCC	-0.0164
AAACTAAG	0.175
AGAAAATC	0.0604
ACTGAGTA	0.28
TACTAAGA	0.113
AACTCCCA	-0.184
ACGTCACT	-0.0404
ATGATTAG	0.438
AGACGACG	-0.265
AATATTGT	0.0413

Sequence	PBM E-score
CAACTCCC	-0.15
AACTCCGA	-0.0453
CAGTCATC	0.467
TAAAGTTA	0.106
AACTGACA	-0.287
TATCACCA	-0.0277
CTGGAGAC	-0.0698
CTGATTAC	0.375
AGCAGTCG	0.065
AACTGAAC	-0.119
GACTAATC	0.439
ATAAGTCA	0.438
ACCCTGTG	-0.0328
AGACCCGG	-0.0102
GGACGACC	-0.23
GAGAATTA	-0.167
AATCACTG	0.375
GAGGACTA	0.369
AGGACTGA	0.244
AATGATGA	0.289
AATGATTC	0.464
CTCCCCGA	-0.0625
GCGAATCC	-0.066
GTCACCAC	0.29
CAATTCCA	-0.297

Sequence	PBM E-score
CTTAGTAA	0.161
TACTATGA	0.318
AAGAGCGC	0.0664
GTGACTAA	0.488
AGTCTTGG	0.315
CCTCAGTC	0.326
CACTATAC	-0.184
AGTTTCTC	-0.105
TACTTACA	-0.0596
ATGAGTAG	0.308
ACTGAGTG	0.161
GTTACTAA	0.184
CAACGTAC	-0.0947
AAATGACT	0.475
CACTAAAC	0.108
GCGTCACA	-0.13
CGTCAGCA	-0.0315
ACGTAGTA	-0.0277
ACGGCGAG	0.0206
ACAAGTCT	0.0793
CAGGCGGC	0.0353
CGACTACA	0.351
ATTTAATC	0.366
AAGGGTGT	-0.00845
CCTTAGTC	0.41

Sequence	PBM E-score
GAGATGAC	0.367
AGCCATGA	0.282
TACGCAGA	0.1
ATGGAAAG	-0.0473
AACTACAC	0.0443
AACACCAT	-0.0344
CATCACAC	0.0825
GAGACTCA	0.467
CACTAATC	0.191
ATGACCGG	-0.128
TGCATTAA	0.0992
GAAACTAC	0.00139
GGTGACTA	0.486
GCCCCGGA	-0.22
ACGGCCGC	-0.0196
CCGACAGC	-0.394
ACTTATCG	0.0591
AATCCGGG	-0.239
TAGGACTA	0.357
ATTAGTTA	0.153
CGACTCGC	0.361
CTCGTAAC	0.0792
